Laboratory results published in PubChem BioAssay (NCI).
This is part of a sample that, as a whole, favours compounds with a hit. Of some 83,000 tested, about 20% had one in any assay.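 48-hour exposure, single concentration, 96-well plates; percent growth endpoint where 0 means no net growth. Active: below 10.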 Active and inactive are the calls of the source.

Test system: HL-60(TB) leukemia
Experiment: NCI-60 one-dose screen, 48 h (100 = growth as untreated, 0 = no growth, -100 = all killed)
Conditions: 10 µM unless noted

Compound	growth
O=C1NC(=Nc2ccc(S(=O)(=O)Nc3nccs3)cc2)S/C1=C\c1coc2ccccc2c1=O	107% (inactive)
CCCCSc1cc(C)nc(N)n1	96.6% (inactive)
O=C(OCc1ccc2c(Br)cc(Br)c(O)c2n1)N1CCN(C(=O)c2cc3ccccc3[nH]2)CC1	53.9% (inactive)
Clc1ccc(-c2c3ccc(=[N+]4CCCCC4)cc-3oc3cc(N4CCCCC4)ccc23)cc1	-42.3% (active)
N#CSCc1ccc(Cl)c(CSC#N)c1	0.395% (active)
COc1cc(N=Nc2cc(S(=O)(=O)O)cc3cc(S(=O)(=O)O)cc(O)c23)c(C)cc1N=Nc1c(S(=O)(=O)O)cc2cc(Nc3ccccc3)ccc2c1O	93.6% (inactive)
O=C(O)c1ccc(-c2ccc(/C=N/Nc3nc(Nc4ccccc4)nc(N4CCCCC4)n3)o2)cc1	66.4% (inactive)
Cc1ccc(C2=NN(c3ccc(S(=O)(=O)NC(=O)NCc4ccccc4)cc3)C(c3ccc(N(C)C)cc3)C2)c(C)c1 (stereo not given)	-1.6% (active)
COc1cc(-c2nn(-c3ccc(NC(=O)Nc4ccc(Cl)c(C(F)(F)F)c4)cc3)cc2-c2ccncc2)ccc1Cl	1.53% (active)
COc1ccc(-c2nc(-c3nc4ccc(C)cc4[nH]3)cc3c2[nH]c2ccccc23)cc1	31.4% (inactive)
O=[N+]([O-])c1ccc(N=Nc2ccc(O)cc2O)cc1	32.5% (inactive)
C=C(C)[C@@H]1CC[C@]2(COC(=O)c3cccnc3)CC[C@]3(C)[C@H](CC[C@@H]4[C@@]5(C)CCCN(C(=O)c6cccnc6)C(C)(C)[C@@H]5CC[C@]43C)[C@@H]12	11.6% (inactive)
N=S(c1ccccc1[N+](=O)[O-])c1ccccc1[N+](=O)[O-]	10.1% (inactive)
N#CC1(C#N)C(c2cccs2)NC(c2cccs2)C1(C#N)C#N (stereo not given)	99% (inactive)
O=S(=O)(NCCCNc1nccc(-n2ccc3cccnc32)n1)c1ccc(Br)cc1	110% (inactive)
COc1ccc(/C=N/NC(=O)c2ccc(-n3cc(-c4ccccc4)nn3)cc2)cc1OC	94.2% (inactive)
NS(=O)(=O)c1ccc(-n2nc(C(=O)N/N=C\c3ccc(F)cc3)cc2-c2ccc(Br)cc2)cc1	71% (inactive)
COc1cc(CNS(=O)(=O)c2ccc(C)cc2)ccc1OCc1cn(-c2ccc(Br)cc2)nn1	106% (inactive)
Cc1nc(Nc2ccc(S(=O)(=O)Nc3cc(C)on3)cc2)c2ccccc2n1	101% (inactive)
O=C1C(Cl)=C(Cl)C(Cl)(Cl)C(Cl)C1(Cl)Cl (stereo not given)	77.7% (inactive)

Compound	growth
Cc1cccc(C[C@H](NC(=O)Nc2ccc(Cl)cc2F)C(=O)N[C@@H]2C(=O)N3C[C@H](O)C[C@H]3C(=O)N3CCCC[C@H]3C(=O)N[C@@H](C)C(=O)N3C[C@H](C)C[C@H]3C(=O)O[C@H]2C)c1	6.77% (active)
OCCNc1nccc(N2CCN(c3ccnc4cc(Cl)ccc34)CC2)n1	47.8% (inactive)
O=C(Nc1nc(-c2ccccc2)cs1)c1cc(-c2ccc(Br)cc2)nc2ccccc12	31.5% (inactive)
C[C@H]1[C@H](C)CC[C@]2(C(=O)NCCNCCN)CC[C@]3(C)C(=CC[C@@H]4[C@@]5(C)CCC(=O)C(C)(C)[C@@H]5CC[C@]43C)[C@H]12	-58.5% (active)
Cc1c2cnccc2c(C)c2c1oc1ccccc12	61.8% (inactive)
COC(OC)c1ccccc1	77.6% (inactive)
COC1=C(OC)C(=O)C(OC)=C(OC)C1=O	102% (inactive)
CC1=CC(=O)N(c2cccc3c(N4C(=O)C=C(C)C4=O)cccc23)C1=O	-1.53% (active)
CC1(C)[C@@H](O[C@@H]2OC[C@@H](O[C@@H]3O[C@H](CO)[C@@H](O)[C@H](O)[C@H]3O[C@@H]3OC[C@@H](O)[C@H](O)[C@H]3O)[C@H](O)[C@H]2O[C@@H]2O[C@H](CO)[C@@H](O)[C@H](O)[C@H]2O)CC[C@]2(C)[C@H]3CC[C@]45OC[C@@]6(CC[C@](C)(C=O)C[C@H]64)[C@H](O)C[C@@]5(C)[C@]3(C)CC[C@@H]12	-58.6% (active)
C=C(CN=[N+]=[N-])[C@@H]1CC[C@]2(C)[C@H](CC[C@@H]3[C@H]4[C@H]5OC(=O)[C@@]4(CCC5(C)C)CC[C@]32C)[C@@]1(C)CCC#N	22.7% [100 µM] (inactive)
COc1ccc(-c2nc(SCC(C)C)nc(N/N=C(/C)c3ccc(OC)c(OC)c3)c2C#N)cc1	89.4% (inactive)
Cc1cc(Cl)ccc1Nc1nc(C(F)(F)F)ccc1C(=O)N/N=C/c1c(Cl)cccc1Cl	-26.8% (active)
CC1(C)OC2COC3(C(=O)O)OC(C)(C)OC3C2O1 (stereo not given)	106% (inactive)
CCCCCCCCCCCCCC[n+]1ccc(C(N)=O)cc1	-50.6% (active)
COc1cccc(/C=N\Nc2ccc([N+](=O)[O-])cn2)c1O	57.5% (inactive)
N#Cc1ccc([N+](=O)[O-])o1	108% (inactive)
O=C(C(=O)c1cccnc1)c1cccnc1	104% (inactive)
N=C(N)c1ccc(-c2ccc(-c3ccc(-c4cccs4)s3)s2)cc1F	99.7% (inactive)
CCN(CC)CCSc1c2ccc(Cl)cc2nc2ccc(OC)cc12	68.8% (inactive)
COc1cc(NC(=O)c2cccc(-c3cc(=O)c4c(O)c(OC)c(OC)cc4o3)c2)cc(OC)c1OC	78% (inactive)
